The source of these data is PubChem BioAssay AID624256 (NMMLSC, 2012).

Among all 360,000 compounds or so, about 3,700 (1%) were called active. Roughly 2% stayed inconclusive and do not appear here.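 Rule for the calls: active = normalized GFP-positive differentiation at or above the plate's own cutoff, the solvent-only control mean plus 3 SD; inconclusive = no clear call, values can overlap the other calls; inactive = the rest.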 For the sample, actives were picked, then their nearest neighbours and some compounds at random.

A short description of the test: induction of myeloid progenitor differentiation, primary screen, cell-based, flow cytometry, MLPCN library (AID 624256).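 For GFP+ MAC1+ double positive: cells exposed to compound for four days before flow analysis.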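 For normalized GFP-positive differentiation: cells exposed to compound for four days before flow analysis; 0% = DMSO wells and 100% = fulvestrant positive control at 5 µM.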 The conditions noted are these: ER-HoxA9 myeloid progenitors, lysozyme-GFP differentiation, at 10 µM; GFP+ MAC1+ double positive: measured here: differentiation confirmed by MAC1 staining, stronger effect = higher value; normalized GFP-positive differentiation: stronger effect = higher value. Background: A flow cytometer gives signals particle by particle.
Turning to `O=C(O)c1ccccc1-c1cccc2nncn12`, the GFP+ MAC1+ double positive turned out to be 0.5% and the outcome was inactive.
Consider `O=C(CCCN1C(=O)CCC1=O)Nc1ccc(Cl)c(C(F)(F)F)c1`, for which the GFP+ MAC1+ double positive was found to be 8.3% and the normalized GFP-positive differentiation is 22.8% (active).
As for `COC(=O)C1(C(=O)OC)C[C@H](c2ccccc2)N(Cc2ccccc2OC)[C@@H]1c1ccccc1`, the GFP+ MAC1+ double positive is 1.5% and the outcome was inactive.
On to `Cc1cc(C)c(S(=O)(=O)NN=C2c3ccccc3[C@H]3Cc4csc[n+]4[C@@H]23)c(C)c1`, for which the GFP+ MAC1+ double positive came out at 1.3% and the compound was classed as inactive.
In the case of `CCN(CC)c1ccc2cc(C(=O)O)c(=O)oc2c1`, the GFP+ MAC1+ double positive came out at 2.8% and the normalized GFP-positive differentiation is 30.9% (active).
Turning to `CCOc1ccc(C2C(C#N)=C(N)N(N(C)C)C3=C2C(=O)CCC3)cc1` (configuration not stated), the GFP+ MAC1+ double positive turned out to be 0.6% and the result was inactive.
As for `Cc1ccc(Nc2ccccc2N)cc1`, the GFP+ MAC1+ double positive came out at 0.6% and the normalized GFP-positive differentiation is 231% (active).
As to `O=c1c2ccccc2oc2nc3n(c(=O)c12)CCCS3`, the GFP+ MAC1+ double positive was found to be 7.5% and the compound was classed as inactive.
Consider `CC(=O)Nc1cc(-c2ccccc2N(C)C)cn2c(-c3ccc(F)c(Cl)c3)cnc12`, for which the GFP+ MAC1+ double positive was determined as 1% and the outcome was inactive.
Take `COC(=O)[C@@]12C[C@@H](CC(=O)NCc3cccc(C(F)(F)F)c3)C(=O)N(Cc3ccco3)C1=CCC(C)(C)C2`: the GFP+ MAC1+ double positive worked out at 3.5% and the call was inactive.
For `CN(C)CCNC(=O)c1cccc(-c2cnc3c(NC=O)cc(-c4cccc(C(F)(F)F)c4)cn23)c1`, the GFP+ MAC1+ double positive is 2.2% and the result was inactive.
Consider `COc1ccc(C(=O)C[n+]2ccc(C)cc2)cc1`, for which the GFP+ MAC1+ double positive worked out at 0.2% and the result was inactive.
For `c1ccc2c(c1)CSc1sccc1C2=C1CCNCC1`, the GFP+ MAC1+ double positive amounted to 4.3% and the normalized GFP-positive differentiation is 87.9% (active).
As to `COc1ccc(NC(=O)Nc2ccc3c(c2)C(=O)N([C@H](C)CO)C[C@H](C)[C@@H](CN(C)C(=O)Nc2ccc4c(c2)OCO4)O3)cc1`, the GFP+ MAC1+ double positive amounted to 2.5% and the outcome was inactive.
`COCCNC(=O)C1CCCN(Cc2ccccc2Cl)CC1` (configuration not stated): the GFP+ MAC1+ double positive was 0.5% and the call was inactive.
For `O=C(NC1CCCCC1)n1c(=O)oc2cc(S(=O)(=O)N3CCCCC3)ccc21`, the GFP+ MAC1+ double positive came out at 8.3% and the call was inactive.
For the compound `CN(C(=O)COC(=O)c1ccc(Br)o1)c1c(N)n(Cc2ccccc2)c(=O)[nH]c1=O`, the GFP+ MAC1+ double positive was determined as 0.6% and the result was inactive.
For `COc1ccccc1C(=O)N/C(=C/c1ccco1)C(=O)Nc1ccc(C(=O)O)cc1`, the GFP+ MAC1+ double positive was found to be 1.5% and the result was inactive.
In the case of `COCOc1cccc(CN2CCC(C)(Oc3ccc(SC)cc3)C2)c1` (configuration not stated), the GFP+ MAC1+ double positive stood at 0.7% and the compound was called inactive.
Consider `COc1ccc(NC(=O)N(C)C[C@H]2Oc3ccc(NC(=O)C4CC4)cc3C(=O)N([C@H](C)CO)C[C@@H]2C)cc1`, for which the GFP+ MAC1+ double positive was found to be 1.6% and the normalized GFP-positive differentiation is 10.4% (active).
Turning to `O=C1C=CN2CCCC2CC1` (configuration not stated), the GFP+ MAC1+ double positive stood at 1.2% and the normalized GFP-positive differentiation is 7.96% (active).
Regarding `CN1C(=O)[C@H]2[C@@H](C3CC3)N3C(=O)CN(Cc4ccccc4)C(=O)[C@@]3(C)[C@H]2C1=O`, the GFP+ MAC1+ double positive turned out to be 1.6% and the outcome was inactive.
As for `Cc1nc2c(OCc3cccc(Cl)c3)cccn2c1N(C)CC1CC1`, the GFP+ MAC1+ double positive was 0.4% and the outcome was inactive.
Consider `O=C(NCc1cccnc1)c1cc(C2CCCCN2C(=O)CCc2ccccc2)on1` (configuration not stated), for which the GFP+ MAC1+ double positive stood at 0.7% and the result was inactive.
Consider `CN(C)CCCOc1ccc(-c2ccc3nccn3c2)cn1`, for which the GFP+ MAC1+ double positive came out at 0.4% and the outcome was inactive.
The like results for `CCOC(=O)[C@]12CCC=C1N(Cc1cccc3ccccc13)C(=O)[C@H](CC(=O)NCc1cccc(C(F)(F)F)c1)C2` were, in that order, 0.3% and “inactive”.
Consider `CO[C@@H]1CN(C)C(=O)c2cc(NC(=O)Nc3cc(F)ccc3F)ccc2OC[C@H](C)N(C(=O)c2ccccn2)C[C@@H]1C`, for which the GFP+ MAC1+ double positive worked out at 1.3% and the compound was classed as inactive.
The like results for `CCOc1ccc(C(=O)Nc2cccc(-c3ccc4nncn4n3)c2)cc1` were, in that order, 1.2% and “inactive”.
Turning to `CCC1CCCCN1C(=O)CSc1nc(C)cc(C)n1` (configuration not stated), the GFP+ MAC1+ double positive came out at 1.8% and the outcome was inactive.
On to `FC(F)(F)c1cccc(-c2nc3ccccc3n2C(c2ccccc2)c2nc3ccccc3[nH]2)c1` (configuration not stated), for which the GFP+ MAC1+ double positive came to 3.2% and the outcome was inactive.
For the compound `c1ccc2cc3c(NCCN4CCOCC4)ccnc3cc2c1`, the GFP+ MAC1+ double positive came out at 8.7% and the normalized GFP-positive differentiation was 189% (active).
Turning to `O=C(CN(c1ccccc1)S(=O)(=O)c1ccc(Cl)cc1)Nc1ccccc1C(=O)N1CCCC1`, the GFP+ MAC1+ double positive was 17.3% and the normalized GFP-positive differentiation was 34.3% (active).
In the case of `CCOc1ccc(CCN2C(=O)C(=O)N([C@@H](Cc3ccc(O)cc3)CN3CCC[C@H]3CN3C(=O)C(=O)NC[C@@H]3CC(C)C)C[C@@H]2Cc2ccccc2)cc1`, the GFP+ MAC1+ double positive turned out to be 1% and the result was inactive.
For the compound `NNC(=O)c1ccc(COCC(F)(F)C(F)F)cc1`, the GFP+ MAC1+ double positive is 0.4% and the compound was called inactive.
The like results for `CC(=O)N1Cc2cc(C(=O)NCc3cccc(F)c3)nc(-c3cccc(C4=CCCCC4)c3)c2[C@H]1CCO` were, in that order, 1.2% and “inactive”.
With `CCOc1ccc(Cl)cc1-c1cc(C(=O)NCc2cccs2)[nH]n1`, the GFP+ MAC1+ double positive is 1.7% and the compound was called inactive.
The like results for `COc1ccc(S(=O)(=O)NC(=O)C2(C)CCN2C(=O)COc2ccc(Cl)cc2)cc1` (configuration not stated) were, in that order, 0.8% and “inactive”.
For the compound `O=S(=O)(Nc1cc(Cl)ccc1N1CCOCC1)c1ccccc1Cl`, the GFP+ MAC1+ double positive was determined as 0.3% and the compound was called inactive.
`COc1ccc([C@H]2CC(=O)C[C@@H](CCn3cc(CC4CCCC4)nn3)O2)cc1`: the GFP+ MAC1+ double positive came out at 0.4% and the compound was classed as inactive.
As to `COc1ccc(N2CCN(c3ccc([N+](=O)[O-])nc3)CC2)cc1`, the GFP+ MAC1+ double positive worked out at 0.9% and the outcome was inactive.
For `CCOC(=O)c1cc(-c2nnc(-c3cc(OC)c(OC)c(OC)c3)o2)c(C)nc1C`, in that order: 0.3% and “inactive”.
